# Screening results (PubChem)
# Sampled rows, rich in hits. Any-hit rate of the full collection: about 1.9%.
# Ba/F3 V617F tox: lowers viability of Ba/F3 cells expressing EpoR and JAK2V617F; ATP luminescence; inhibition, % at 5.6 µM; actives 1.1% (n = 220,000);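 active = inhibition above the campaign mean plus 3 SD over all tested compounds, cut at about 24% in these data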;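 also: cytokine-independent growth of Ba/F3 cells driven by EpoR plus mutant JAK2; 0% = DMSO-treated cells and 100% = JAK inhibitor I control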
# BaF3 parental: counter-screen for JAK2V617F inhibitors: parental Ba/F3 viability inhibitors; CellTiter-Glo ATP luminescence; inhibition, % at 5.6 µM; actives 1.1% (n = 220,000);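 active = inhibition above a per-campaign cutoff, the mean inhibition of all tested compounds plus 3 SD, cut at about 27% in these data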;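 also: 0% = DMSO wells and 100% = JAK Inhibitor I control wells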
# IEC-6 cytotox: counter-screen for KLF5 inhibitors: cytotoxicity in IEC-6 cells | actives 0.78% (n = 290,000) | IEC-6 cytotoxicity, luminescence viability | AID 1825 | inhibition, % at 5 µM;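 also: 0% = plate median of test compound wells and 100% = cytotoxic reference compound wells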
# APP transl inh: APP translation inhibition. SH-SY5Y APP 5'UTR-luciferase reporter, luminescence. inhibition, % at 2 µM. actives 0.82% (n = 190,000);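 active = inhibition above a set limit, derived from the sample mean plus 3 SD, cut at about 45% in these data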
# KLF5 inhibitor: inhibitors of KLF5 expression. DLD-1 KLF5 promoter-luciferase reporter, luminescence. inhibition, % at 5 µM. actives 0.23% (n = 290,000);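 active = inhibition above a per-plate limit of that plate's mean compound inhibition plus 3 SD, cut at about 60% in these data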;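 also: 0% = DMSO wells and 100% = LY294002 at 200 µM; higher means less KLF5 promoter-driven luciferase light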
# IEC-6 cytotox cf: IEC-6 cytotoxicity, confirmation assay. shares compounds with IEC-6 cytotox. IEC-6 rat intestinal epithelial viability, luminescence. inhibition, % at 5 µM. actives 63% (n = 1,900). AID 1907;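 also: 0% = vehicle and 100% = reference cytotoxic drug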
# * marks the source's active call; other numbers are inactive results; / = not tested or not shown. Rule as the data show it, unless noted: active = inhibition above about 22%; inactive = the rest.
SMILES,Ba/F3 V617F tox,BaF3 parental,IEC-6 cytotox,APP transl inh,KLF5 inhibitor,IEC-6 cytotox cf
CCn1c(=O)cc(SCC(=O)NCCCN2CCN(c3ccccc3F)CC2)c2ccccc21,11,18,22*,11,-14,27*
CCCNC(=O)c1ccc2snnc2c1,-2,-1,-10,-29,-49,/
COc1ccc(-n2cc(-c3ccccc3)[nH]c2=S)c(OC)c1,/,/,26*,/,3,4
Cc1ccc(NC(=O)CCC(=O)OCc2ccc(Br)cc2)cc1,-3,2,-2,-2,0,/
CN(CCCC(=O)Nc1ccc(OC(F)F)cc1)S(=O)(=O)c1ccc(F)cc1,/,/,7,/,-4,/
O=c1c2nnn(-c3ccc(Br)cc3)c2ncn1Cc1ccccn1,2,2,3,5,-17,/
Cc1cc(C(N)=O)c2ccccc2n1,1,1,0,10,-21,/
CCOC(=O)c1[nH]c(C)c(C(=O)Nc2ccc(C)cc2C)c1C,59*,52*,51*,70*,38,48*
O=[N+]([O-])c1cc(Br)c(Nc2ccccc2)c([N+](=O)[O-])c1,/,/,22*,/,37,0
Cc1ccc(N/N=C(\Cc2nc3ccccc3[nH]2)c2ccccc2)cc1,14,19,55*,92*,5,61*
Cc1cc(C)cc(NS(=O)(=O)c2ccc(-c3cnc(C4CC4)o3)cc2)c1,/,/,87*,/,59,51*
CCS(=O)(=O)c1ncc(Cl)c(C(=O)Nc2ccccc2OC)n1,/,/,29*,/,20,19
COc1ccc(C(=O)CSc2ncnc3nc[nH]c23)cc1,0,4,-4,/,-32,/
Cc1cccn2c(=O)c3cc(C(=O)NCCc4ccccc4)c(=N)n(Cc4ccco4)c3nc12,/,/,63*,/,25,-2
O=C(c1cc(COc2ccc3ncccc3c2)on1)N1CCCCCC1,5,16,0,8,-9,/
CCn1cc2nc(SCC(=O)Nc3ccc(OC)cc3OC)n(Cc3ccc(OC)cc3)c(=O)c2n1,/,/,62*,/,56,42*
Oc1ccc(Oc2ccc(Oc3ccc(O)cc3)cc2)cc1,/,/,42*,/,-20,-8
CC(C)CNC(=O)c1ccc2c(c1)C(=O)N(Cc1ccco1)C2=O,/,/,3,/,-24,/
COc1ccc(-c2ccc(-c3nnn(CC(C)=O)n3)cc2)cc1,0,6,3,-87,-118,/
CCN1/C(=C/c2cccc[n+]2C)Sc2ccc(OC)cc21,/,/,10,/,-4,/
Cc1ccc(C)c(NS(=O)(=O)c2ccc(-c3cnc(C4CC4)o3)cc2)c1,/,/,93*,/,61,62*
N#C/C(=C(/O)c1ccc(Br)s1)c1nc2ccccc2[nH]1,/,/,34*,/,8,46*
O=C(N/N=C/c1ccc(O)cc1O)c1ccc(CN2C(=O)c3cccc4cccc2c34)cc1,19,5,34*,60*,45,52*
COc1cc2ncnc(NCc3cccc(Cl)c3)c2cc1OC,1,2,33*,10,7,37*
COc1ccccc1-c1nnc(NC(=O)c2ccc(S(=O)(=O)N3CCCC3)cc2)o1,/,/,22*,/,20,5
SMILES,Ba/F3 V617F tox,BaF3 parental,IEC-6 cytotox,APP transl inh,KLF5 inhibitor,IEC-6 cytotox cf
COc1ccc(-c2cc(C(=O)O)nc3ccc4ccccc4c23)cc1OC,3,7,4,-1,-22,/
CN1CCN(C(c2ccc(Cl)cc2)c2cc(Cl)c3cccnc3c2O)CC1 (stereo unspecified),/,/,6,/,51,/
CC(C)(C)c1ccc(Cn2c(=O)cnc3ccccc32)cc1,/,/,24*,/,19,8
CCSc1nsc(NC(=O)Nc2cccc(F)c2)n1,/,/,46*,/,-14,32*
CCCn1c(CN2CCN(C(C)=O)CC2)nc2cc(S(=O)(=O)N(C)C)ccc21,/,/,8,/,-6,/
CCOC(=O)C(NC(C)=O)C(=O)Nc1ccc(C)cc1C (stereo unspecified),1,2,0,-4,-18,/
O=C(NCc1cc2ccccc2[nH]1)C1CCC(=O)N(CCCN2CCCC2=O)C1 (stereo unspecified),/,/,10,/,-18,/
COc1ccc(CCNC(=O)c2cc3c(=O)n4cccc(C)c4nc3n(Cc3ccco3)c2=N)cc1OC,/,/,36*,/,-3,1
CN(Cc1nccs1)C(=O)C1CCC(=O)N(CCCc2ccccc2)C1 (stereo unspecified),/,/,-3,/,11,/
CCOc1cc(NC(=O)c2ccco2)c(OCC)cc1NC(=O)c1ccco1,/,/,-7,/,6,/
Cc1ccc(Cl)cc1NC(=O)NCc1cccnc1,/,/,5,/,-23,/
O=C(Nc1ccc(S(=O)(=O)N2CCCCCC2)cc1)c1[nH]ncc1[N+](=O)[O-],/,/,29*,/,-1,7
COc1ccc(OCc2cc(C(=O)NC3CCOC(C)(C)C3)no2)c2ccccc12 (stereo unspecified),/,/,42*,/,-32,1
COc1ccc(C(=O)Oc2c(CN3CCOCC3)cc(Cl)c3cccnc23)cc1,4,4,14,38,9,/
CCc1nnc(NC(=O)c2ccc(S(=O)(=O)N(CC)Cc3ccccc3)cc2)o1,0,6,26*,15,23,2
Nc1ncnc(N)c1N=Nc1ccccc1,/,/,36*,/,-65,19
Cc1ccc2oc(C(=O)NCc3ccc4c(c3)OCO4)c(C)c2c1,1,3,48*,-17,-2,-4
N=c1ccn2c(n1)O[C@H]1[C@H](O)[C@@H](CO)O[C@H]12,/,/,92*,/,6,74*
COCc1cc(=O)[nH]c(Nc2nc3ccc(C)cc3o2)n1,1,7,26*,15,-58,36*
COC(=O)C(C)NC(=O)c1cn(-c2ccccc2OC)c(=O)c2ccccc12 (stereo unspecified),/,/,-5,/,-29,/
O=C(Oc1nsnc1N1CCOCC1)N1CCOCC1,-4,-2,0,-2,-3,/
O=C(c1ccc(=O)[nH]c1)N(Cc1cccs1)C1(C(=O)NC2CCCC2)CCCCC1,4,3,1,10,-14,/
CCOc1ccc(Cl)cc1CNCCCSc1nc(C)cc(C)n1,/,/,8,/,-32,/
CSc1nnc(NC(=O)c2nc(S(=O)(=O)Cc3ccccc3)ncc2Cl)s1,/,/,34*,/,20,9
O=C(c1ccccc1-c1ccccc1)N1CCN(c2ccccn2)CC1,75*,55*,34*,46*,35,39*
O=S(=O)(c1ccc(Cl)cc1)N1CCC(c2nc3ccccc3[nH]2)CC1,/,/,31*,/,3,28*
CCCCn1c(=O)[nH]c(=O)c2c1nc(CN1C(=O)c3ccccc3S1(=O)=O)n2CCC,0,3,-6,-19,-24,/
CC(C)(C)SCCNC(=O)/C=C/c1ccc(F)cc1,-2,2,-5,-10,-76,/
